An excerpt weighted towards active compounds, which were near 2.8% of everything screened.
NCF1 inh = p47phox/p22phox peptide binding inhibitors, primary screen, biochemical, uHTS, NADPH oxidase regulatory subunit; inhibition, % at 24.7 µM; actives 0.53% (n = 220,000); fluorescence polarization, 2 h; Neutrophil cytosol factor 1 (Homo sapiens), P14598; AID 1274, 2008;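 active = inhibition above about 30%, limit read from the data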
EP2 mod = EP2 receptor modulators, cAMP readout, primary screen, cell-based, HTRF cAMP, PGE2 stimulation. Prostaglandin E2 receptor EP2 subtype (Homo sapiens), P43116. EP2-expressing cells, cAMP HTRF FRET, PGE2 co-stimulation. induction, % at 25 µM. actives 0.83% (n = 260,000);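 active = compounds whose cAMP rise, as percent of the full-agonist control response, exceeds 60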;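 note: rat C6 glioma line stably carrying human EP2 under a CMV promoter; the protocol text gives 20 µM as final concentration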
EP2 antag = human EP2 receptor antagonists, primary screen, TR-FRET cAMP, C6 glioma cells. C6 glioma cells expressing human EP2; cells stimulated with saturating PGE2. Prostaglandin E2 receptor EP2 subtype (Homo sapiens), P43116. AID 1422, 2008. inhibition, % at 25 µM. actives 0.52% (n = 260,000);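 active = percent inhibition above 40 after rounding to a whole number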;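 note: rat C6 glioma host cells with rolipram phosphodiesterase inhibitor present; the protocol text gives 20 µM as final concentration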
HSV replic up = enhancers of HSV replication in host cells, fold increase, host cell viability; HSV replication augmentation in cells; maximum fold increase; actives 0.005% (n = 220,000); in the data active = maximum fold increase above about 1.5; tested in PC3 cells
Furin inh = human furin inhibitors, primary screen, biochemical, fluorescence intensity; inhibition, % at 20 µM or 30 µM; purified furin, fluorogenic substrate cleavage; P09958; actives 0.061% (n = 220,000); in the data active = inhibition above about 25%
Wee1 degr inh = Wee1 degradation inhibitors, primary screen, cell-based, HeLa, Wee1K328M-luciferase, luminescence | Wee1-like protein kinase (Homo sapiens), P30291 | HeLa Luc-Wee1K328M stability; 100% = proteasome inhibitor MG132 effect | reporter increase, % at 5 µM | actives 1.2% (n = 220,000);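 active = activation above the mean of all tested compounds plus 3 SD, set per screening run, cut at about 8.8% in these data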;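 note: cells exposed to compound for 20 h before luminescence read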
Target sequence (P30291 whole entry K328M): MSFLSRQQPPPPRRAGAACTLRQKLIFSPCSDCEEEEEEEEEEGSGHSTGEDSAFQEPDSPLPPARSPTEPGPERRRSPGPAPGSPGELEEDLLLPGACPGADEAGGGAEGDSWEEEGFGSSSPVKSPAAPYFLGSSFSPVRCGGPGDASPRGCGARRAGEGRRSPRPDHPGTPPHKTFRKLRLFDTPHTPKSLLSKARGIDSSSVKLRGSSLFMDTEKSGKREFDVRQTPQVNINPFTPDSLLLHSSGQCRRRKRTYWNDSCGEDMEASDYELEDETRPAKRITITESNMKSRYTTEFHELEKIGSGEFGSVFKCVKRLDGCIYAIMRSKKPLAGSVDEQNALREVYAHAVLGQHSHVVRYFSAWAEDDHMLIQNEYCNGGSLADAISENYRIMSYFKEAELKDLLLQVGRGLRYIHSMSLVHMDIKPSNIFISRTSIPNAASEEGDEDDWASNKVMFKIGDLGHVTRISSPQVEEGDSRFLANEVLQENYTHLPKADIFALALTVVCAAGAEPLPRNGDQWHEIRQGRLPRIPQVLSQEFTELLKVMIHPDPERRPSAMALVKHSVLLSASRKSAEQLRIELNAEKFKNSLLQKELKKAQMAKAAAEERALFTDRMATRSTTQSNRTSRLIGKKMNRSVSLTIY
Of the large screens only hits and unclear results are named; the others gave an inactive call.

O=C(Cn1nc2c3ccccc3nc(C3CC3)n2c1=O)NC(c1ccccc1)c1ccccc1	none (no result: NCF1 inh, HSV replic up, Furin inh, Wee1 degr inh)
COc1ccc(O)c(C(=O)CC(=O)c2ccc(F)cc2)c1	none
CC(=O)N1CCOCCOCCN(C(C)=O)CCOCC1	Wee1 degr inh 10.6
Cn1c(SCC(=O)Nc2cccc(F)c2)nnc1-c1cccs1	none (no result: NCF1 inh, HSV replic up, Furin inh, Wee1 degr inh)
Cc1c(-c2nc3cnccn3c2NCc2ccc3c(c2)OCO3)cnn1C	none (no result: NCF1 inh, EP2 antag, HSV replic up, Furin inh, Wee1 degr inh)
Nc1ccc(-c2ccc(Nc3cc(S(=O)(=O)O)c(N)c4c3C(=O)c3ccccc3C4=O)cc2)c(S(=O)(=O)O)c1	EP2 antag 55 (no result: NCF1 inh, HSV replic up, Furin inh, Wee1 degr inh)
O=C1NC2(CCN(C(=O)CN3CCC(c4ccccc4)CC3)CC2)Oc2ccccc21	none (no result: NCF1 inh, HSV replic up, Furin inh, Wee1 degr inh)
COC(=O)CSc1nc2sc3c(c2c(=O)[nH]1)CCC3	NCF1 inh 76
CCOC(=O)c1ccc(N2C(=O)CC(NNC(=O)c3ccc(Br)s3)C2=O)cc1 (centres undefined)	none
O=C(O)c1cccc(-n2cccc2/C=C2/NC(=O)N(c3cccc(Cl)c3)C2=O)c1	none
Cc1ccc2sc(N(CCCN(C)C)C(=O)c3nc4ccccc4s3)nc2c1C	NCF1 inh 32
O=C1OCC=C1NNC(=O)c1cccnc1	NCF1 inh active
CCn1c(Cc2ccccc2)nnc1SCC(=O)N1CCOCC1	none (no result: NCF1 inh, HSV replic up, Furin inh, Wee1 degr inh)
CC1CCN(c2ncnc3c2cnn3-c2ccccc2)CC1	Wee1 degr inh 10.6
COc1ccc(OC)c2c1C(=O)c1ccccc1C2=O	NCF1 inh 36.1
CNC[C@@H](O)c1ccc(O)c(O)c1	EP2 mod 82 (no result: NCF1 inh, HSV replic up, Furin inh, Wee1 degr inh)
CCOC(=O)/C=C/C(=O)Nc1ccc(S(=O)(=O)N(C)c2ccccc2)cc1	Wee1 degr inh 10.1
CCN(CC)C(=O)CSc1nc(N)c2c3c(sc2n1)CC(C)CC3 (centres undefined)	NCF1 inh 59
Cc1ncccc1-c1cc2cccnc2n1CCC(=O)NCc1ccncc1	none (no result: NCF1 inh, HSV replic up, Furin inh, Wee1 degr inh)
O=C1Nc2ccc(Cl)cc2C12Nc1ccccc1-c1nnc(SCc3ccccc3F)nc1O2 (centres undefined)	none
O=C(C(Cc1ccccc1)N1C(=O)c2ccccc2C1=O)N1CCc2ccccc21 (centres undefined)	EP2 mod 64
Cc1ccc(NN2C(=O)C=C(c3ccc(Cl)cc3)C2=O)cc1	EP2 antag 40
CCCC12CN3CCN(CC(C3)/C1=N\NC(=O)c1ccc(F)cc1)C2	none
O=[N+]([O-])c1cnc(Sc2ccncn2)s1	EP2 antag 70
CCS(=O)(=O)c1ccc(Sc2nncn2C)c([N+](=O)[O-])c1	NCF1 inh 124 (no result: HSV replic up)
CC(=O)Nc1ccc(S(=O)(=O)N(C)c2ccccc2)cc1	none
COCCCn1c(=N)c(C(=O)NCCc2ccccc2)cc2c(=O)n3cc(C)ccc3nc21	none (no result: NCF1 inh, HSV replic up, Furin inh, Wee1 degr inh)
COc1cc(OC)c(C2=NOC(C(=O)NCc3cccs3)C2)cc1Cl (centres undefined)	Wee1 degr inh 9.6
Cc1cccc(N(CC(=O)NC2CCCCC2)C(=O)c2nsc(Cl)c2Cl)c1	none (no result: NCF1 inh, HSV replic up, Furin inh, Wee1 degr inh)
C=CCn1c(=S)[nH]c2scc(-c3cccs3)c2c1=O	EP2 antag 63
CC(C)c1ccc(OC(=O)NCCO)cc1	NCF1 inh 41
COc1ccc([C@@H](C)c2cc3c(cc2O)OCO3)cc1	none (no result: NCF1 inh, HSV replic up, Furin inh, Wee1 degr inh)
CC(C)CC(NC(N)=O)C(=O)NCCc1ccc(Cl)cc1Cl (centres undefined)	none
CC(C)(C)c1c2c(c(C(C)(C)C)c3c1OCN(Cc1ccccc1)C3)OCN(Cc1ccccc1)C2	EP2 antag 80.5 (no result: NCF1 inh, HSV replic up, Furin inh, Wee1 degr inh)
Cc1cc(=O)cc(C)n1-c1ccc(Br)cc1	none
O=[N+]([O-])c1ccc2c(N=Nc3ccc4ccccc4c3O)c(O)cc(S(=O)(=O)O)c2c1	EP2 antag 51 (no result: NCF1 inh, HSV replic up, Furin inh, Wee1 degr inh)
O=C(COc1ncnc2ccccc12)c1ccc2c(c1)OCCO2	none
Cc1ccccc1N1CC(O)=C(c2nc3ccccc3s2)C1=N	none (no result: NCF1 inh, HSV replic up, Furin inh, Wee1 degr inh)
O=C(c1cccs1)N1CCc2c([nH]c3ccccc23)C1c1ccccn1 (centres undefined)	none
CC(=O)Nc1ccc(NC(=O)c2cccc(-c3cc4ccccc4oc3=O)c2)cc1	none

Bioassay records deposited in PubChem BioAssay by several laboratories.
